A selection: hits, their analogues and other compounds. The true share with any hit is near 3.7%.
PI5P4K alpha inh = blocks human PI5P4K alpha kinase activity; max response, %; 330,000 compounds, 1.2% hits; P48426; PI5P4Kalpha enzyme, ADP-Glo luminescence, 60 min; hits give low values; active = max response of -50% or lower; inconclusive = between -30% and -50%; inactive = -30% or higher; note: value at the top dose of about 77 µM; % is set by controls: 0 for no effect and ±100 for the full control effect
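Human PI5P4Kalpha with substrate in 0.038 M HEPES pH 7.4, 0.28 mM EGTA, 0.1% CHAPS, 5% DMSO; reaction started with 5 microM ATP (final), 60 min at room temperature. ADP formed read by ADP-Glo luminescence.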
FEN1 inhibitor = blocks human flap endonuclease 1. P39748. Recombinant FEN1 flap cleavage, fluorescence, 15 min. Potency, µM (doses to about 114 µM), for inactives: top-dose activity change, negative = inhibition, usual class: inhibitors. 390,000 compounds, 0.35% hits; note: potency is the fitted concentration of half-maximal effect; % is set by controls: 0 for no effect and ±100 for the full control effect; nearly all actives have a fitted effect of over 65% in size
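Nuclease activity of 10 nM FEN1 was measured after 15 min of room-temperature exposure to titrated compounds, by adding 50 nM flap substrate and reading plates at 0 and 15 min.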
WRN helicase inh = WRN helicase (human) inhibition; 360,000 compounds, 0.46% hits; AID 651768; Q14191; Potency, µM (doses to about 114 µM), for inactives: top-dose activity change, negative = inhibition, hits mostly inhibitors; WRN helicase unwinding, fluorescent forked duplex, kinetic; note: potency is the fitted concentration of half-maximal effect; % is set by controls: 0 for no effect and ±100 for the full control effect; nearly all actives have a fitted effect of over 55% in size
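WRN at 20 nM final preincubated with compound 15 min at room temperature; reaction started with 100 nM fluorophore/quencher forked duplex oligonucleotide and 2 mM ATP final. Unwinding followed kinetically by red fluorescence (ex 525, em 598 nm).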
PLK1 PBD inh = blocks phosphopeptide binding to human PLK1 polo-box domain; P53350; Plk1 PBD binding of FITC phosphopeptide, fluorescence polarization; Potency, µM, for inactives: max response, negative = inhibition, most hits filed as inhibitors; 360,000 compounds, 2.8% hits; note: potency is the fitted concentration of half-maximal effect; series mostly up to about 57 µM; % is set by controls: 0 for no effect and ±100 for the full control effect; nearly all actives have a fitted effect of over 65% in size
TCR activator = T cell receptor activation. primary human leukocytes, anti-CD3, IL-2 HTRF, 48 h. Potency, µM (titrated, usually from 9.22 µM), without a hit: at the highest dose activation of IL-2 secretion, most hits filed as activators. 330,000 tested, under 10 active. AID 504894; note: % of control where 0% means no effect
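Activity was scored as IL-2 release from primary human leukocytes given only a TCR signal (a-CD3 beads) plus compound for 48 hr. Detection used a two-antibody HTRF format read at 665nm.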
VDR inh = blocks the human vitamin D receptor. VDR-SRC2-3 peptide fluorescence polarization, 2 h. Potency, µM, for inactives: max response, negative = inhibition, hits mostly inhibitors. 400,000 compounds, 0.93% hits. AID 504847; note: potency is the fitted concentration of half-maximal effect; % is set by controls: 0 for no effect and ±100 for the full control effect
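FP read-out; VDR + SRC2-3 coactivator peptide; 23 nl compound by pintool; 2 h RT incubation; reagents held at 4 deg C, protected from light.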
* hit, by the source's call; ? = inconclusive; . = no result shown; ! = a repeat was not active; [ ] = remark or other dose. Unless noted, calls come from the whole dose curve; as a rule, active = well fitted curve in the direction sought with a large enough effect; inconclusive = small, poorly fitted or top-dose-only effect, or another doubt; inactive = no such curve, though single readings can be large; an effect the other way counts as inactive or inconclusive.

SMILES	PI5P4K alpha inh	FEN1 inhibitor	WRN helicase inh	PLK1 PBD inh	TCR activator	VDR inh
COc1ccccc1-n1c(O)c(/C=N/NC(=S)Nc2ccccc2)c(=O)[nH]c1=S	-61*	12%	0%	-23%	0%	?
c1ccc2sc(C3(NCC4CC4)CCCCC3)cc2c1	.	.	.	.	.	7%
CN1C[C@@H](C(=O)N[C@@]2(C)O[C@]3(O)C4CCCN4C(=O)[C@@H](Cc4ccccc4)N3C2=O)C=C2c3cccc4[nH]cc(c34)C[C@@H]21 (some centres undefined)	.	.	.	.	.	14µM*
Cc1ncc(CN2CCCC(C(=O)c3cccc(Cl)c3)C2)s1 (centres undefined)	0	-5%	-3%	-5%	-1%	-7%
CCN(c1ccc(C(O)(C(=O)OC)C(F)(F)F)cc1)S(=O)(=O)c1ccccc1 (centres undefined)	1	2%	-5%	27µM*	0%	3%
O=C1CN=C(c2ccccc2)c2cc(Cl)ccc2N1CC1CC1	.	.	.	.	.	-24%
O=c1c(O)c(-c2ccc(O)c(O)c2)oc2c(O)c(O)cc(O)c12	.	.	.	.	.	25µM*
S=c1[nH]c2cc(Br)cnc2[nH]1	?	-5%	?	13µM*	8%	-6%
COc1ccc2c(c1)CC1(CN2C)C(=O)NC(=O)N(CCc2ccccc2)C1=O (centres undefined)	.	-3%	-5%	-21%	-5%	?
C[C@@H](N)Cn1ccc2cc(F)c(Cl)cc21	.	.	.	.	.	-2%
CC(=O)OCC(=O)[C@@H]1CC[C@H]2[C@H]3CC[C@H]4C[C@@H](O)CC[C@]4(C)[C@@H]3C(=O)C[C@@]12C	.	.	.	.	.	-1%
COc1ccc([N+](=O)[O-])cc1CSc1ccccn1	-5	7%	5%	?	5%	-26%
COc1ccc(C[C@H]2c3cc(OC)c(OC)cc3CCN2C)cc1OC	.	.	.	.	.	0%
O=Nc1c(-c2ccccc2)n(O)[n+]([O-])c1-c1ccccc1	0	.	2%	?	.	.
COc1ccc(C(=O)NCCn2cc(SC(C)c3ccccc3)c3ccccc32)cc1OC (centres undefined)	.	?	.	.	.	1%
CC(=O)Nc1c2sscc-2n(C)c1=O	.	.	.	.	.	40µM*
COc1ccccc1/C=C1\C(=O)NC(=S)N(c2ccccc2)C1=O	-55*	13%	-9%	15µM*	-1%	50µM*
CN1CCC2(CC1)C(C#N)=C(N)NC(S)=C2C#N	?	-23%	56µM*!	?	1%	-19%
Cc1cccc2c3c(ccc12)C1=C(C(=O)C3=O)[C@@H](C)CO1	.	.	.	.	.	20µM*
Cc1cccc(N2C(=O)NC(=O)/C(=C/c3ccc(N4CCOCC4)cc3)C2=O)c1	-24	-3%	?	12µM*	-14%	-13%
Cn1ccnc1P(=S)(c1nccn1C)N1CCOCC1	.	5%	3%	27µM*	-1%	?
CCCCC/C=C\C[C@@H](/C=C/C=C\C/C=C\CCCC(=O)O)OO	.	.	.	.	.	-14%
C=CCN1C(=O)/C(=C/c2ccc(N3CCOCC3)o2)C(=O)NC1=S	-8	-4%	-12%	78%	-3%[46.1 µM]	-5%
COc1ccccc1N1C(=O)NC(=O)/C(=C\c2cnn(-c3ccccc3)c2)C1=O	?	-3%	?	3.4µM*	5%	?
Nc1ccc2c(c1)Cc1ccccc1-2	7	-2%	2%	-24%	-1%[46.1 µM]	-20%
SMILES	PI5P4K alpha inh	FEN1 inhibitor	WRN helicase inh	PLK1 PBD inh	TCR activator	VDR inh
CCCC(C)c1nnc(NC(=O)CCS(=O)(=O)c2ccccc2)s1 (centres undefined)	-22	-4%	-29%	4.7µM*	4%	25µM*
C[N+]1([O-])[C@@H]2CC(OC(=O)[C@@H](CO)c3ccccc3)C[C@@H]1[C@H]1O[C@H]12 (some centres undefined)	.	.	.	.	.	-1%
CCCN(CCC)c1c([N+](=O)[O-])cc(C(F)(F)F)cc1[N+](=O)[O-]	.	.	.	.	.	11%
CCCc1[nH][nH]c(=O)c1C(c1ccccc1)C(C#N)C#N (centres undefined)	-50*	1%	-17%	12µM*	-9%	?
CCCCn1c(O)c(/C=C2\C=Nc3ccccc32)c(=O)[nH]c1=O	-27	2%	?	-20%	1%	53%
CC[C@H](C)/C=C(C)/C=C/C1=CC2=C(Cl)C(=O)[C@](C)(OC(C)=O)C(=O)C2=CO1	-104*	?	50µM*	1.1µM*	0%	?
Cc1ccccc1-c1cncnc1NCCc1cnc[nH]1	.	.	.	.	.	-11%
Cc1cc(/C=C/c2ccnc3ccccc23)ccc1N(CCCl)CCCl	.	-33%	.	.	.	.
CCCCC/C=C\C/C=C\C/C=C\C/C=C\CCCC(=O)O	.	.	.	.	.	7.9µM*!
COc1cc(/C=C(/C)[N+](=O)[O-])ccc1OCc1ccccc1Cl	1	-4%	?	2.4µM*	-3%[46.1 µM]	8.9µM*
CC(C)N(Cc1ccccc1)C(=O)CCS(=O)(=O)c1ccc2c(c1)oc(=O)n2C	3	2%	0%	17µM*	0%	-5%
O=C(Nc1ccccc1)N1CC[C@@]2(CCCNC2)C1	.	.	.	.	.	-22%
NS(=O)(=O)c1ccc(CNC(=O)COc2ccc3c4c(c(=O)oc3c2)CCCC4)cc1	-14	-17%	2%	24µM*	-5%	-23%
CN1[C@@H]2CC[C@H]1CC(OC(c1ccc(F)cc1)c1ccc(F)cc1)C2 (some centres undefined)	.	.	.	.	.	-17%
CC(C)CCCC1(C)C=Cc2c(O)c3c(c(CCC(C)C)c2O1)OC12C(CC4CC1C(C)(C)OC2(CCC(C)C(=O)O)C4O)C3=O (centres undefined)	.	.	.	.	.	-13%
COc1ccc(C=C2C(=O)NC(=S)NC2=O)cc1OC	-50*	16%	45µM*	21µM*	1%	40µM*
CCOc1ccc(CN(CCc2ccc3c(c2)OCO3)Cc2cc(OC)ccc2O)cc1	.	-11%	.	.	.	4%
Cc1[nH]n(-c2ccccc2)c(=O)c1C(c1cccc([N+](=O)[O-])c1O)c1c(C)[nH]n(-c2ccccc2)c1=O	-10	-13%	?	8.4µM*	4%[46.1 µM]	?
CC(C)(C)c1cc([N+](=O)[O-])cc(C(C)(C)C)c1O	1	-4%	2%	27µM*	-5%	-29%
Cc1cc(C(C#N)c2ccc(Cl)cc2)c(Cl)cc1NC(=O)c1cc(I)cc(I)c1O (centres undefined)	-55*	28µM*	-28%	?	2%	?
O[C@@H](Cc1ccncc1)C(Cl)(Cl)Cl	.	.	.	.	.	5%

High-throughput results deposited in PubChem by National Center for Advancing Translational Sciences (NCATS).
